From PubChem
This is a sample that favours compounds with a hit; in the whole collection about 21% have one here.
TDP1 cell noCPT: qHTS for Inhibitors of human tyrosyl-DNA phosphodiesterase 1 (TDP1): qHTS in cells in absence of CPT | DT40 Tdp1-/- hTDP1 cells, no CPT, ATP luminescence, 48 h | Potency, µM (titrated, usually from 46.2 µM), without a hit: top-dose activity change, negative = growth inhibition, hits mostly inhibitors | actives 15% (n = 420,000) | AID 686978, 2013; further: potency means the concentration at half of the fitted maximal effect; nearly all actives have a fitted effect of over 55% in size
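Stably hTDP1-transfected Tdp1-null chicken DT40 cells were treated with library compounds minus camptothecin and grown for at least 48 hr at 37 °C, after which cellular ATP was quantified by luminescence.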
IL1B secr inh: inhibitors of inflammasome signaling (IL-1 beta secretion); THP-1 LPS/ATP IL-1B secretion, AlphaLISA, 16 h; stronger effect = lower value; activity change, % at 57.5 µM; actives 4.7% (n = 360,000); AID 743279; in the data active means activity change below about -50%; inconclusive means mostly about -30% to -49%
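Secreted IL-1B measured by AlphaLISA bead assay after 16 h compound exposure of THP-1 cells; compounds (final up to 57.5 uM) added 1 h before LPS (250 ng/mL) and ATP (1.25 mM) stimulation; lower signal means less secretion.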
VP16 counter: Gal4-VP16 reporter inhibition counter-screen | Drosophila S2 Gal4-VP16 UAS-luciferase, luminescence, 20 h | Potency, µM (top dose mostly 53.6 µM), inactives show top-dose activity, negative = inhibition, most hits filed as inhibitors | actives 3.5% (n = 310,000) | AID 2546;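 further: Gal4-VP16 expression switched on by copper sulfate through the metallothionein promoter; potency means the concentration at half of the fitted maximal effect; nearly all actives have a fitted effect of over 50% in size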
DT40 TDP1 CPT: DT40-hTDP1 cell growth loss with CPT; chicken DT40 Tdp1-/-;hTDP1 cells + 20 nM CPT, ATP luminescence, 48 h; AID 686979; actives 12% (n = 420,000); Potency, µM (series often up to 46.2 µM), for the others: at the top dose activity change, negative = growth inhibition, most hits filed as inhibitors; further: potency means the concentration at half of the fitted maximal effect; nearly all actives have a fitted effect of over 55% in size
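Cell growth measured by CellTiter-Glo luminescence after a minimum 48 h, 37 C compound exposure with 20 nM CPT in Tdp1-knockout DT40 cells stably expressing hTDP1, seeded 400/well; qHTS titration format.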
RORgamma inh: ROR gamma (mouse) transcription inhibition; Potency, µM (top dose mostly 53.6 µM), without a hit: at the top dose activity change, negative = inhibition, hits mostly inhibitors; P51450; actives 5.4% (n = 310,000); Drosophila S2 Gal4-RORgamma UAS-luciferase reporter, 20 h; further: potency means the concentration at half of the fitted maximal effect; nearly all actives have a fitted effect of over 60% in size
Target sequence (P51450 whole entry, looked up, the tested form may be a part): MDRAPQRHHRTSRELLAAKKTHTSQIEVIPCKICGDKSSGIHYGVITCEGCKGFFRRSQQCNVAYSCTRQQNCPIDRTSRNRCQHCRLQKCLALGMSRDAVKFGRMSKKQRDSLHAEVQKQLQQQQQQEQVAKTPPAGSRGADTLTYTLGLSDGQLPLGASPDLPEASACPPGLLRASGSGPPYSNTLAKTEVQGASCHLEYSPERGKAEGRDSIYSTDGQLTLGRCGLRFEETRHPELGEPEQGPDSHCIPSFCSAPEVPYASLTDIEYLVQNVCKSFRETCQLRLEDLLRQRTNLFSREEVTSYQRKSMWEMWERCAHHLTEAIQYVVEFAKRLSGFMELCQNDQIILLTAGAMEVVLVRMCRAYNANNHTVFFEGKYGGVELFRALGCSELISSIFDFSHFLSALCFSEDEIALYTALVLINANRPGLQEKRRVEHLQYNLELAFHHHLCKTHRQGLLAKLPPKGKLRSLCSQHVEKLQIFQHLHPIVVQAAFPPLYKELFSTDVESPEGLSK
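In this cell-based reporter format, copper sulfate (700 uM final) drives Gal4–ROR gamma fusion expression from a metallothionein promoter in Drosophila Schneider cells; compounds preincubated 1 hr, reporter read after 20 hr at ambient temperature.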
ELG1 DNA repair: inhibitors of ELG1-dependent DNA repair in HEK293T cells; HEK293T ELG1-luciferase reporter, luminescence, 16 h; DNA damage induced by 5-fluorouridine; Potency, µM (titrated, usually from 46.1 µM), without a hit: at the top dose activity change, negative = inhibition, hits mostly inhibitors; actives 2.3% (n = 330,000); AID 504467; further: potency means the concentration at half of the fitted maximal effect; nearly all actives have a fitted effect of over 55% in size
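HEK293T cells expressing luciferase-tagged ELG1 (2,000/well) received 5-Fluorouridine plus compound or DMSO for 16 hr at 37 °C. Luciferase was read by ONE-Glo luminescence after 30 min at room temperature.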
Starred values were filed as active, the others as inactive; ? = inconclusive; . = no result shown; ! = not confirmed by another sample; [ ] = another dose, or the depositor's remark. Unless noted, the call rests on the fitted dose curve; in most records, active means well fitted curve in the direction sought with a large enough effect; inconclusive means small, poorly fitted or top-dose-only effect, or another doubt; inactive means no such curve, though single readings can be large; an effect the other way counts as inactive or inconclusive. On the % scale 0 is the no-effect control and ±100 the full control effect.

SMILES	TDP1 cell noCPT	IL1B secr inh	VP16 counter	DT40 TDP1 CPT	RORgamma inh	ELG1 DNA repair
COc1ccc(NC(=O)CN(C)C(=O)CCCN2C(=O)c3cccc4cccc(c34)C2=O)cc1	-26%	-26	.	-5%	.	-21%
C/C(=N/NC(=O)c1ccco1)c1ccc(Br)s1	0%	-30	?	-14%	13µM*	?
Cc1ccccc1OCCN(C#N)c1nc(N(C)C)nc(N(C)C)n1	16µM*	-19	-14%	?	-7%	?
Cc1cccc(-n2ncc3c(NCCCO)ncnc32)c1	-8%	0	-8%	-1%	8%	?
C=Cc1ccc(Cn2c(C(=O)O)c(CNCc3ccccc3)c3ccc(C)cc32)cc1	4.6µM*	.	.	7.3µM*	.	.
Oc1ccc(C2=NNC(c3ccc(O)cc3)=NN2)cc1	-1%	6	-1%	-3%	-18%	1%
O=S(=O)(c1cccs1)N1CCN(c2ccc(Cl)cc2)CC1	-23%	-11	-14%	6%	19%	-4%
Cc1ccc(-n2nnc3c(SCC(=O)NCC4CCCO4)ncnc32)cc1 (stereo not drawn)	12µM*	-56*	?	21µM*	-34%	?
CCc1c(N)nc(N)nc1Nc1ccccc1C	16µM*	-18	.	?	.	.
CNC(=S)N(Cc1cccs1)Cc1cc2cc(OC)c(OC)cc2[nH]c1=O	18µM*	2	-2%	?	20%	-19%
CC1(C(=O)NS(=O)(=O)C2CC2)CCN(C(=O)c2cccc(OC(F)(F)F)c2)C1 (stereo not drawn)	?	19	.	?	.	.
COc1ccccc1CN1CCC2(CC1)CCN(C(=O)c1c(C)noc1C)CC2	-4%	.	-5%	3%	-22%	.
COc1ccc(OCC2CN3C(CCC(C)C3c3ccc(Br)cc3)C(=O)O2)cc1 (stereo not drawn)	.	.	-1%[10 µM]	.	5%[10 µM]	.
COc1cc(/C(C#N)=C/c2ccccc2)c([N+](=O)[O-])cc1OC	?	-83*	-30%	-25%	?	?
Cc1cccc(C)c1OCc1cc(C(=O)NCc2cn(C)nc2C)no1	?	9	8%	18µM*	-30%	-5%
CC(C)C(N)C(=O)NC(Cc1c[nH]c2ccccc12)C(=O)O (stereo not drawn)	-9%	.	3%	-3%	-6%	.
COc1ccccc1NS(=O)(=O)c1cccc(NC(=O)Nc2ccccc2)c1	15µM*	-79*	-4%	?	?	?
CCn1c(COc2ccc(OC)cc2)nc2ccccc21	?	-15	-6%	-5%	?	?
CCOc1ccc(OCC)c(NC(=O)CSc2nc3cccnc3n2C)c1	?	14	2%	?	?	?
CCOc1ccc(Cc2nccc3cc(OCC)c(OCC)cc23)cc1OCC	5.8µM*	.	16µM*!	5.8µM*	-1%	.
CCOc1ccc(CN2CCc3nc(N4CCN(c5ccccc5OC)CC4)ncc3C2)cc1OC	10µM*	.	.	9.2µM*	.	.
CO[C@@H]1CN(C)C(=O)c2cc(NC(=O)Nc3cc(F)ccc3F)ccc2OC[C@H](C)N(C(=O)c2cnccn2)C[C@@H]1C	?	11	.	?	.	.
OC(COc1ccccc1)CN1CCC(Cc2ccccc2)CC1 (stereo not drawn)	-17%	-72*	-1%	5%	-9%	-1%
Cc1sc(NC(=O)c2cccc(N3C(=O)CCC3=O)c2)nc1-c1ccccc1	?	-57*	.	-5%	.	2%
COc1ccc(CCNC(=O)COc2cc(O)c3c(c2)OC(C)(C)CC3=O)cc1OC	18µM*	-5	-10%	?	0%	-28%
SMILES	TDP1 cell noCPT	IL1B secr inh	VP16 counter	DT40 TDP1 CPT	RORgamma inh	ELG1 DNA repair
CNC(=O)C[C@H]1C(=O)N(C2CCCCC2)C[C@@H]1c1ccc(Br)cc1	-1%	11	.	1%	.	.
Cc1cc(NC(=O)c2ccc3sc([C@@H]4O[C@H](CO)[C@H](O)[C@H](O)[C@H]4O)nc3c2)n(C)n1	3%	2	.	0%	.	.
COc1ccc(-n2cnc3cc(NS(=O)(=O)c4ccccc4)ccc32)cc1	21µM*	-11	-9%	?	6%	?
O=C(O)CCn1ccc2cc(S(=O)(=O)N3CCCCC3)ccc21	-24%	.	.	-4%	.	.
CCN1CCN(c2c(C(=O)c3ccc(OC)cc3)cnc3ccccc23)CC1	-18%	-18	-18%	-15%	?	1%
CCOc1ccccc1NC(=O)C(OC(=O)c1ccc(N(C)C)cc1)c1ccccc1 (stereo not drawn)	?	17	-20%	0.58µM*	5%	-51%
O=C(C[n+]1cccc(Cl)c1)c1ccc(O)c(O)c1	-24%	.	.	6%	.	.
CN(C)CCCN(C(=O)c1ccc(S(=O)(=O)N2CCCCCC2)cc1)c1nc2ccc(F)cc2s1	?	-105*	-17%	?	0%	8.2µM*
C(=N\Nc1ncnc2sc3c(c12)CCC3)/c1cccs1	.	.	5µM*	.	2.5µM*	?
CCn1ccc2c(OCC(=O)Nc3ccccc3C(F)(F)F)cccc2c1=O	21µM*	.	.	15µM*	.	.
Cc1oc2ncn(C)c(=O)c2c1C(=O)NCCCN(Cc1ccccc1)C(C)C	3%	.	.	8%	.	.
CCC(=O)N(C)C[C@H]1Oc2cc(-c3cccnc3)ccc2S(=O)(=O)N([C@H](C)CO)C[C@H]1C	-19%	-20	.	-8%	.	.
O=C(Nc1ccccc1)N1CC2(CCN(C(=O)c3ccco3)CC2)C1	-4%	.	-4%	3%	14%	.
Cn1c(N)c(C(=O)COC(=O)c2cccc(S(=O)(=O)N3CCCCC3)c2)c(=O)n(C)c1=O	-30%	0	-7%	-3%	19%	?
O=C(CCC(=O)N/N=C/c1ccc(Br)s1)NCc1ccccc1	?	-7	-9%	?	-6%	-4%
COc1ccc(Cc2nc3ccccc3n2CC(=O)N/N=C/c2ccc(C)cc2O)cc1OC	0.65µM*	27	6.3µM*	2.1µM*	3.5µM*	-8%
O=C(NCCc1ccccc1)c1cc(-c2ccccc2)c(N2CCOCC2)s1	16µM*	?	.	?	.	.
C/C=C/c1ccc(OCc2cc(=O)n3cc(C)ccc3n2)c(OC)c1	18µM*	25	-1%	?	?	-29%
O=C(CSc1ccccc1)NCc1ccc2c(c1)CCN2C(=O)c1ccccc1	-19%	.	.	6%	.	.
